# Measurements taken from PMC4336329 (PLoS ONE, 2015).
# Among all 310,000 compounds or so, about 14,000 (4.5%) showed an effect of 50% or more. The effect is printed as a negative number. The sample holds strong results, similar compounds and a random draw of the others, so the mix is not that of the screen.
# Target: human ether-à-go-go-related gene (hERG) potassium channel (human, UniProt Q12809)
# Experiment: primary screen, population patch clamp on CHO cells stably expressing hERG; higher = less effect of the substance
# 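Note: peak tail current of the secondary pulse compared with the same well before compound.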
# human ether-à-go-go-related gene (hERG) potassium channel, sequence (Q12809 whole entry, looked up): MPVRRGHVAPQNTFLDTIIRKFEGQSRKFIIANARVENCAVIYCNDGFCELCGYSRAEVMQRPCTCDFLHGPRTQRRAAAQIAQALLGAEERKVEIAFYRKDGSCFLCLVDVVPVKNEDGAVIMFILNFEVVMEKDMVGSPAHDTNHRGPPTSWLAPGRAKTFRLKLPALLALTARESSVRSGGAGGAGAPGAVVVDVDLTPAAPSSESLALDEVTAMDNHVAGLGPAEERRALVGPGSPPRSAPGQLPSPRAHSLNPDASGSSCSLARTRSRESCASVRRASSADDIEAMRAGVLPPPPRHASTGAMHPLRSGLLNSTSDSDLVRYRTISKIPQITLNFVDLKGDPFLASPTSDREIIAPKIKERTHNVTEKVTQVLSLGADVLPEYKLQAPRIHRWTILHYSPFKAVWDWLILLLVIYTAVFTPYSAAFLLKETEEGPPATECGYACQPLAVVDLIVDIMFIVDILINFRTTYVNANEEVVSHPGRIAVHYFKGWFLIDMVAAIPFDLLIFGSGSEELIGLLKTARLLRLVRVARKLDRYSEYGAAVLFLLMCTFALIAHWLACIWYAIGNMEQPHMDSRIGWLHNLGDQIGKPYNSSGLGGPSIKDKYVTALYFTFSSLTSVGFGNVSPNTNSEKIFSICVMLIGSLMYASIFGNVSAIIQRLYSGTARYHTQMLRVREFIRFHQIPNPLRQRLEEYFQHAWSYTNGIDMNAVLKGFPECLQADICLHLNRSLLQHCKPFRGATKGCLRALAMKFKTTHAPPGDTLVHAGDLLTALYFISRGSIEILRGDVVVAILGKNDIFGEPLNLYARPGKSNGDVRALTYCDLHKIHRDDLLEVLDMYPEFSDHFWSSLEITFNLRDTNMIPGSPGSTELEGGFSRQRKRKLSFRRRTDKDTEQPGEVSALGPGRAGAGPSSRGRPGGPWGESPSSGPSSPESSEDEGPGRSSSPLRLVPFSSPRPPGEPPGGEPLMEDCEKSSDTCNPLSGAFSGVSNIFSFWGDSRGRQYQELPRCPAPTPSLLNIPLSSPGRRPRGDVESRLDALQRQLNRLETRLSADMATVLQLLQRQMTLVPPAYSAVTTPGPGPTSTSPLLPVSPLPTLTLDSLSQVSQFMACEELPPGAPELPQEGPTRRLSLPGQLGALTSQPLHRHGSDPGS
row,SMILES,"hERG current change (%, negative = inhibition) at 10uM [%]"
1,COc1ccc(CN2C[C@H](Cc3ccccc3)[C@@H](CC(=O)Nc3ccccc3)C2=O)cc1,-10.5
2,O=C(OCC(=O)N1CCCC1=O)c1nc(Cl)c(Cl)c(Cl)c1Cl,-60.4
3,COc1ccc(-c2[nH]ncc2CN2CCC(O)(c3ccc(Cl)cc3)CC2)cc1,-71.8
4,Cc1nnc(SCC(=O)Nc2nsc(-c3ccc(Cl)cc3)n2)s1,0.522
5,CC(NC(=O)NC1CCCCC1)C(c1cccs1)N1CCN(c2ccccc2)CC1 (centres unmarked),-48.6
6,Cc1ccc(OCCC(=O)Nc2ccc(F)c(Cl)c2)cc1,5.65
7,Cn1nc(-c2ccc(N3CCOCC3)c(NS(=O)(=O)c3ccc(Cl)cc3)c2)c2ccccc2c1=O,-9.74
8,O=[N+]([O-])c1ccc(C(O)CN2CCN(c3ccccc3)CC2)cc1 (centres unmarked),-50.3
9,COCCn1c(=O)c2c(nc3n2CC(C)CN3Cc2ccccc2)n(C)c1=O (centres unmarked),-47.6
10,Cc1cc(S(=O)(=O)N2CCC(N3CCCCC3)CC2)ccc1-n1cnnn1,-1.17
11,O=C(C1=C[C@@H](c2ccccc2)C[C@@H](OCCCCO)O1)N1CCN(Cc2ccc3c(c2)OCO3)CC1,-55.2
12,CCN(CC(=O)NCc1cccs1)C(=O)CCC(=O)c1ccc(C)cc1,-46.9
13,CC(C)C(=O)Nc1cccc(NC(=O)c2cc3ccccc3o2)c1,-22
14,CC1(C)CC(=O)c2ccc(OCc3ccc([N+](=O)[O-])cc3)cc2O1,-57.7
15,CCn1c(SCC(=O)N/N=C/C=C/c2ccccc2[N+](=O)[O-])nnc1-c1ccccc1,-36.6
16,CC(C)c1ccc(S(=O)(=O)N2CCN(CC(=O)c3ccc(O)c(O)c3)CC2)cc1,-24.6
17,Cc1ccc(N2CCN(C(=O)c3ccccc3)CC2)c(C)c1,-18.4
18,CCOC(=O)c1c(NC(=O)CN2CCN(C(=O)c3ccco3)CC2)sc(C(N)=O)c1C,-20.1
19,COc1ccc(CNS(=O)(=O)c2cc(-c3cc(C)no3)ccc2C(C)C)cc1,-14.9
20,CCn1cc(CN2CCC(n3nccc3NC(=O)C3CCCC3)CC2)cn1,-6.15
21,O[C@@H]1C2CCCC1[C@]1(O)CCCCC1C2 (some centres unmarked),8.35
22,COc1ccc(C)cc1NC(=O)COC(=O)C1CC1,6.16

row,SMILES,"hERG current change (%, negative = inhibition) at 10uM [%]"
1,CCN1CCN(c2ccc(S(=O)(=O)N3CCCCC3)cc2NC(=O)/C=C/c2cccc(OC)c2OC)CC1,-18.9
2,O=C(COc1ccc(-n2cnnn2)cc1)N1CCN(c2ccc(F)cc2)CC1,-71.5
3,Cc1cccc(C)c1NC(=S)N(CCc1ccncc1)C(C)C,-1.45
4,CN(Cc1cccc(C(F)(F)F)c1)C(=O)C1CCC(=O)N(CC2CCCCC2)C1 (centres unmarked),-6.77
5,CCCC/C(O)=C1\C(=O)CC(C)(C)CC1=Nc1ccc(N)cc1,-11.4
6,O=C(NCCc1ccc(Cl)cc1)C1CCCN1C(=O)Nc1ccccc1 (centres unmarked),-11.5
7,C=CCNC(=O)/C=C/c1cccs1,16.4
8,NNC(=O)c1cccc(S(=O)(=O)Nc2cccc(C(F)(F)F)c2)c1,1.4
9,C=C(C)Cn1c(-c2ccc(OC)cc2)nc2ccccc21,-23.4
10,COc1ccc(CCC(=O)NCCS(=O)(=O)N2CCN(c3ccc(F)cc3)CC2)cc1,-58.8
11,CCC1=NN(C(=O)c2ccccc2Br)C(O)(c2ccc(Br)cc2)C1 (centres unmarked),25.2
12,Cc1ccccc1C(=O)NC1CCN(CC(=O)Nc2ccc3c(c2)OCCO3)CC1,2.93
13,Cn1cc(/C=C(\NC(=O)c2ccccc2)C(=O)NCCCN2CCOCC2)c2ccccc21,3.43
14,Cc1ccc(S(=O)(=O)N(C)C)cc1[N+](=O)[O-],-4.14
15,CCN(CC)c1ccc(N=Cc2c(O)[nH]c(=O)[nH]c2=O)cc1,-1.25
16,CC(=O)c1cnc2n(c1=O)CCS2,27.8
17,Nc1nc(CN2CCCCCC2)nc(Nc2ccccc2)n1,-61.4
18,c1ccc(Nc2ncnc3sc4c(c23)CCC4)cc1,0.132
19,COc1cc(-c2cc(C(=O)Nc3ccc(S(=O)(=O)Nc4ncccn4)cc3)c3ccccc3n2)cc(OC)c1OC,-7.01
20,Cc1ccc(-c2csc(N3CCN(c4cc5c(cc4Cl)nc(-c4ccncc4)n5CCOCCO)CC3)n2)cc1,4.81
21,Cc1ccc2oc(=O)c(/C=C(\O)C(C)(C)C)nc2c1,17.1
22,Cc1ccc(C)c(N2CCN(C(=O)COc3cc(=O)n(C)c4ccccc34)CC2)c1,-32.3

row,SMILES,"hERG current change (%, negative = inhibition) at 10uM [%]"
1,CC(=O)Nc1cccc(C(=O)OC(C)C(=O)N2CCc3ccccc32)c1 (centres unmarked),-33.2
2,Cc1ccc2cc(C)c3nnc(SCC(=O)NCc4ccco4)n3c2c1,-25.5
3,Brc1cccc(CNCC2CCCO2)c1 (centres unmarked),4.72
4,CCOC(=O)N1CCN(C/C(C)=C/c2ccccc2)CC1,-25.1
5,CN(C)CC(O)COc1cccc(OCC(O)CN(C)C)c1.Cl (centres unmarked),11.8
6,O=C(O)C1CCN(S(=O)(=O)c2ccc(Oc3ccccc3)cc2)CC1,17.8
7,O=C(Nc1cccc(S(=O)(=O)N2CCCC2)c1)c1ccncc1,-46.5
8,CCc1ccc2[nH]c(=O)c(CN(CCO)C(=O)NCc3ccccc3)cc2c1,3.64
9,Cc1cccc(OC2CCN(Cc3c(C(=O)N4CCCC4)nc4ccccn34)CC2)c1,-59.4
10,CCCn1ncc(CN2CCC(C(=O)Nc3cccc(-c4cccc(F)c4)c3)CC2)c1C,-71.7
11,C=CCOC(=O)C1=C[C@@H](c2ccccc2)[C@H](CCCO)[C@@H](OCC)O1,-9.65
12,CN(C)c1ccc(N2C(=NC(=O)COc3ccccc3)SC3CS(=O)(=O)CC32)cc1 (centres unmarked),23.7
13,O=C(c1ccco1)N1CCN(C(=O)C2CC(c3ccc(Cl)cc3)=NO2)CC1 (centres unmarked),-76.2
14,OC(COc1cccc2ccccc12)CN1CCN(c2ccccc2Cl)CC1 (centres unmarked),-50.2
15,CCN(CC(=O)Nc1ccc(NC(C)=O)cc1)C(=O)c1ccc(NC2CC2)c([N+](=O)[O-])c1,-46.1
16,COc1ccc(C(=O)/C=C/c2cn(CC(O)CN3CCOCC3)c3ccccc23)cc1 (centres unmarked),3.55
17,CCC(Oc1ccccc1)C(=O)Nc1ccccc1C(=O)N1CCN(C)CC1 (centres unmarked),0.0528
18,Cc1c(C(=O)N(Cc2cccs2)C2CCS(=O)(=O)C2)oc2ccccc12 (centres unmarked),-50.2
19,O=C(/C=C/c1ccc2ccccc2n1)N1CCN(c2ccccc2)CC1,-52.1
20,COc1ccc(CCN2C(=O)CC(N3CCN(C/C=C/c4ccccc4)CC3)C2=O)cc1OC (centres unmarked),-43.9
21,Cc1nc(-c2ccc(NC(=O)Cc3ccccc3)cc2)cs1,21.1
22,Cc1oncc1C(=O)NC(C)C,-3.53

row,SMILES,"hERG current change (%, negative = inhibition) at 10uM [%]"
1,COc1ccc(C(=O)C2CCCN(Cc3c(F)ccc(F)c3F)C2)c(OC)c1 (centres unmarked),-30.9
2,CCCC(C(=O)O)n1c(O)c(C=C2N=c3ccccc3=N2)sc1=S (centres unmarked),6.16
3,O=C(CN(Cc1ccc(Br)cc1)S(=O)(=O)c1ccccc1)NCc1ccncc1,-68.8
4,O=c1c2cc3c(cc2[nH]c(=S)n1CCN1CCOCC1)OCO3,9.66
5,CC(C)NC(=O)CN1C(=O)NC(CCc2ccccc2)C1=O (centres unmarked),5.75
6,CC(NCC(O)COCc1ccc(Cl)cc1)c1ccccc1.Cl (centres unmarked),-43.1
7,CCOCCCNC(=O)c1ccc(-n2c(=S)[nH]c3ccccc3c2=O)cc1,10.8
8,Cc1c(Cl)ccc2c(C(=O)NC(C)c3ccncc3)cc(-c3ccncc3)nc12 (centres unmarked),-59.3
9,c1ccc2c(c1)CCN(Cc1nnnn1Cc1ccc3c(c1)OCO3)C2,-3.1
10,COc1ccc(NC(=O)CN2CCN(S(=O)(=O)c3ccc(Cl)cc3)CC2)cc1Cl,-0.308
11,Cc1ccc(CNC(=O)CCn2cc(-c3ccc(F)cc3)nc2-c2ccncc2)cc1,-50.1
12,CCOc1nc(N2CCCCC2)nc(-n2cc(-c3ccccc3)nn2)n1,8.93
13,O=C(NCCc1ccc(Cl)cc1)c1ccc(CNc2c(N3CCOCC3)c(=O)c2=O)cc1,25.7
14,COc1ccc(C2=NOC(C(=O)N3CCN(C(=O)c4ccco4)CC3)C2)cc1OC (centres unmarked),0.127
15,O=C(CN1CCC(C(O)(c2ccccc2)c2ccccc2)CC1)Nc1ccccc1,-42.1
16,Cc1nc2ncnn2c(C)c1C/C=C/c1ccccc1,-15.3
17,CC12CCC(C(=O)Nc3ccccc3Cl)([C@H](Br)C1=O)C2(C)C (some centres unmarked),15.9
18,Cc1cc(NC(=O)NC(=O)c2ccccc2F)no1,13.7
19,O=C(O)CCS(=O)(=O)c1ccc(-c2ccccc2)cc1,19.3
20,CC(=O)Oc1ccc(C2OC(=O)c3ccccc3N2C(C)=O)cc1 (centres unmarked),1.12
